PubChem BioAssay (EPA / NIEHS)
Records with an inconclusive call do not appear. The source made the active and inactive calls. How the source made its calls: active means hit-call score of the fitted dose curve at least 0.9, where 1 is the maximum; inconclusive means response in the unintended direction; inactive means score below 0.9.

Experiments:
[1] = target: rat Vasopressin 1 Receptor (V1), Avpr1a (gene 25107) (UniProt P30560); test: NVS_GPCR_rV1: NovaScreen (NVS) G Protein-Coupled Receptor Assay for rat Vasopressin 1 Receptor (V1) (AID 2283316)
Sequence of rat Vasopressin 1 Receptor (V1), Avpr1a (gene 25107) (P30560 whole entry, looked up): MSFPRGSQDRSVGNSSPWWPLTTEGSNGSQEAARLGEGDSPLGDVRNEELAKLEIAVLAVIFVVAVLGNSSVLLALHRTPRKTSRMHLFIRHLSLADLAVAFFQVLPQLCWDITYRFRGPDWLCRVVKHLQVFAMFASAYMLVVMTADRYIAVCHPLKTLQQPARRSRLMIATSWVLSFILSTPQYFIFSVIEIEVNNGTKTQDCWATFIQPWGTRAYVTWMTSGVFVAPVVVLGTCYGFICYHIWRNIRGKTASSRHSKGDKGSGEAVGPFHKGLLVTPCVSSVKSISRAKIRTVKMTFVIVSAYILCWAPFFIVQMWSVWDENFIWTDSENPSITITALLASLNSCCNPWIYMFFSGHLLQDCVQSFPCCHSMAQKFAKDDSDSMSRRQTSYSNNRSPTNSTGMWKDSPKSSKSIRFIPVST
Procedure, shortened: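 Radioligand binding on rat liver membranes, 1.5 h incubation, filter-based scintillation counting. Single 25 uM screen in duplicate; chemicals meeting threshold (e.g. 30% inhibition) run in concentration-response up to 50 uM.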

[2] = target: Voltage-dependent N-type calcium channel subunit alpha-1B (Rattus norvegicus) (UniProt Q02294); test: NVS_IC_rCaChN: NovaScreen (NVS) Ion Channel Assay for rat Calcium Channel, Type N (CaChN) (AID 2283317)

Compound | AC50 [1] | outcome [2]
COc1cc(OC)nc(NC(=O)NS(=O)(=O)c2ncccc2OCC(F)(F)F)n1 | 16.4 µM (active) | –
CCCCC(C#N)(Cn1cncn1)c1ccc(Cl)cc1 (stereo not drawn) | 1.98 µM (active) | –
N#Cc1c[nH]cc1-c1cccc2c1OC(F)(F)O2 | – | inactive
